Assay outcomes: PubChem, National Center for Advancing Translational Sciences (NCATS)
KB-3-1 tox: kills parental KB-3-1 adenocarcinoma cells | 400,000 compounds, 1.4% hits | Potency, µM (highest dose often 46.1 µM), hits mostly cytotoxic | AID 1347075 | KB-3-1 viability, CellTiter-Glo ATP luminescence, 72 h; further: nearly all actives have a fitted effect of over 60% in size
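Cytotoxicity measured as CellTiter-Glo luminescence after 72 h at 37 C. Compound titrations were pinned onto drug-naive KB-3-1 parental adenocarcinoma cells grown in DMEM with 10% FBS, and normalized data fitted to concentration-response curves.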
Giardia killer: Giardia lamblia killing | activity change, % at 7.66 µM, hits read low | Giardia lamblia trophozoite viability | AID 540267 | 340,000 compounds, 0.15% hits; in the data active means activity change below about -80%; inconclusive means between about -30% and that limit;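 further: parasites exposed to compound for two days anaerobically before the ATP read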
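Trophozoites 100 cells/well + cpd; 48 hrs, 37 deg C, anaerobic. ATPLite 1-Step added, 15-30 min RT, luminescence read (ATP-based viability).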
KB-V1 MDR tox: kills drug-selected multidrug resistant KB-V1 cells. KB-V1 MDR cells viability, CellTiter-Glo, 72 h. 400,000 compounds, 3.4% hits. Potency, µM (doses to about 46.1 µM), usual class: cytotoxic; further: nearly all actives have a fitted effect of over 60% in size
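Cytotoxicity toward P-gp-expressing KB-V1 cells was determined as loss of CellTiter-Glo luminescence after 72 h at 37 degrees C. Compounds were tested in quantitative HTS format across a concentration range, with curves fitted to normalized data.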
MCF10A rereplic: DNA re-replication induction in MCF 10a cells; AID 624296; 350,000 compounds, 2.9% hits; Potency, µM (titrated, usually from 46.1 µM), hits mostly activators; MCF 10A DNA re-replication, Hoechst nuclear intensity, 48 h; further: nearly all actives have a fitted effect of over 50% in size
SW480 rereplic: induces DNA re-replication in SW480 colon adenocarcinoma cells | SW480 DNA re-replication, Hoechst DNA content imaging, 48 h | Potency, µM (series often up to 46.1 µM), most hits filed as activators | 340,000 compounds, 1.8% hits | AID 624297; further: nearly all actives have a fitted effect of over 55% in size
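Cells (250 per well) received 23 nL compound or DMSO by pin tool and were kept 48 hr at 37 C, 5% CO2. Nuclei were then stained with Hoechst for 40 min and scanned for DNA content.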
S-ASM inh: blocks human secretory acid sphingomyelinase; P17405; placental ASM, HMU-PC fluorogenic substrate, 60 min; Potency, µM (top dose mostly 57.5 µM), most hits filed as inhibitors; 340,000 compounds, 0.006% hits
Target sequence (P17405 47-631 limits assumed): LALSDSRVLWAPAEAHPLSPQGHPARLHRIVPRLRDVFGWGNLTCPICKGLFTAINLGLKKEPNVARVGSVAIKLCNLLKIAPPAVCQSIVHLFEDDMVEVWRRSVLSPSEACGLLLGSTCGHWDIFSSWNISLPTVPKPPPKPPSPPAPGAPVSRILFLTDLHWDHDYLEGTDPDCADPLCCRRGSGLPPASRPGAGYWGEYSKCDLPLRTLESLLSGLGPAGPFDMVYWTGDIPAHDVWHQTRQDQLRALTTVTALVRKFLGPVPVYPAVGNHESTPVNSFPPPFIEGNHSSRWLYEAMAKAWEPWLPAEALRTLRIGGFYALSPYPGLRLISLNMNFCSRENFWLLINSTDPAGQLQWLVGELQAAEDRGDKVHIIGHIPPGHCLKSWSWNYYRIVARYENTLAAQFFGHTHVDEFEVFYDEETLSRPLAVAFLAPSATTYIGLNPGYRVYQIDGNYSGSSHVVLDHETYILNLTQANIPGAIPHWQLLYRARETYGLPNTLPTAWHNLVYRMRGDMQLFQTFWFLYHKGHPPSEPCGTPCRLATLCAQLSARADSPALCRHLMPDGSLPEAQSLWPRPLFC
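Human placenta-derived ASM preincubated with compound 10 min at room temperature, then reacted with 9 uM (final) fluorogenic HMU-PC substrate for 60 min at 37 C. Stop solution raises pH to 10; fluorescence read at Ex 386/Em 447 nm.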
Of the large screens only hits and unclear results are named; the others gave an inactive call. The list is not random: actives were taken first. Their share in the collection is about 6.9%. Unless noted, the call rests on the fitted dose curve; in most records, active means well fitted curve in the direction sought with a large enough effect; inconclusive means small, poorly fitted or top-dose-only effect, or another doubt; inactive means no such curve, though single readings can be large; an effect the other way counts as inactive or inconclusive.

CC(C)(C)NC(=S)N/N=C\c1ccc(-c2ccc([N+](=O)[O-])cc2)o1	KB-3-1 tox inconclusive, MCF10A rereplic 16µM, SW480 rereplic 21µM
O=[N+]([O-])c1cc(Cl)cc2c1nc(NCCO)c1ccccc12	KB-3-1 tox 18µM, KB-V1 MDR tox inconclusive, SW480 rereplic inconclusive
CCOC(=O)CSC1=C(C#N)C(c2ccc(C)o2)CC(=O)N1 (configuration not stated)	KB-3-1 tox 0.58µM, KB-V1 MDR tox inconclusive, MCF10A rereplic inconclusive, SW480 rereplic 0.82µM
CCOC(=O)c1cnc2ccc(OC)cc2c1NCc1ccccc1	KB-V1 MDR tox 3.7µM
O=C(NC1CCN(S(=O)(=O)c2ccc(F)cc2)CC1)c1cccc(F)c1	MCF10A rereplic inconclusive
O=C(CSc1nc2ccccc2n1S(=O)(=O)c1cccc([N+](=O)[O-])c1)NCCc1ccccc1	KB-3-1 tox inconclusive, KB-V1 MDR tox 3.66µM
CCOc1ncccc1C(=O)Nc1ccc(C)c(S(=O)(=O)N2CCCCCC2)c1	KB-3-1 tox inconclusive, Giardia killer inconclusive, KB-V1 MDR tox inconclusive, MCF10A rereplic 9.2µM
O=C(NC(c1ccc(Cl)cc1)c1c(O)ccc2ccccc12)c1ccccc1 (configuration not stated)	KB-3-1 tox inconclusive, KB-V1 MDR tox 21µM, MCF10A rereplic inconclusive, SW480 rereplic inconclusive
CC(=O)Nc1ccc(C(=O)OCC(=O)N(Cc2ccccc2)C(C)(C)C)cc1	KB-V1 MDR tox 14.6µM
COc1ccc(Nc2ncc(C(=O)Nc3ccc(F)cc3F)c3ccccc23)cc1	KB-V1 MDR tox inconclusive (no result: Giardia killer, MCF10A rereplic, SW480 rereplic, S-ASM inh)
Cn1c(=O)c2c(ncn2CCOc2cccc(Br)c2)n(C)c1=O	KB-3-1 tox 10µM, KB-V1 MDR tox inconclusive
O=C(N/N=C/c1cccc(O)c1)c1ccc(COc2cccc3cccnc23)cc1	none
CCCc1cc(=O)[nH]c(SCC(=O)NC(=O)NC2CCCC2)n1	KB-3-1 tox inconclusive, KB-V1 MDR tox 4.11µM
Cc1cc(C)c(NC(=O)CN(C)C(=O)CNC(=O)c2cccs2)c(C)c1	none
CC(C)Oc1ccc(Cl)cc1Nc1nc(NCCO)nc(N2CCCC2)n1	KB-V1 MDR tox inconclusive, MCF10A rereplic 23.1µM, SW480 rereplic inconclusive
CC(=O)c1cccc(NS(=O)(=O)c2c(C)nc3sc(C)cn3c2=O)c1	KB-3-1 tox inconclusive (no result: Giardia killer, MCF10A rereplic, SW480 rereplic, S-ASM inh)
C/C(=N\OCC(=O)N/N=C/c1ccc(C)cc1O)c1cccs1	KB-V1 MDR tox inconclusive, MCF10A rereplic 4.1µM, SW480 rereplic 6.5µM
O=C(NCc1ccccc1Cl)c1c2c(nc3ccccc13)C(=O)N(C1CCCCC1)C2	none (no result: Giardia killer, MCF10A rereplic, SW480 rereplic, S-ASM inh)
COc1ccc(C(=O)N2CCN(c3nc4cc(C)ccc4cc3C#N)CC2)c(OC)c1	KB-V1 MDR tox inconclusive
O=C(NCCc1ccc(Cl)cc1)C1COc2ccccc2O1 (configuration not stated)	none
CCc1cccc2c3c([nH]c12)[C@@](CC)(CC(=O)O)OCC3	none (no result: KB-3-1 tox, Giardia killer, KB-V1 MDR tox, S-ASM inh)
CCOC(=O)c1sc2nc(-c3cccnc3)ccc2c1N	Giardia killer inconclusive, MCF10A rereplic inconclusive
Cn1ncc([N+](=O)[O-])c1C(=O)Nc1ccccc1Cl	KB-V1 MDR tox inconclusive
CCOc1ccc(N(C(=O)c2snc(C(N)=O)c2N)C(CC)C(=O)NC2CCCC2)cc1 (configuration not stated)	SW480 rereplic 23µM
Cc1cc(C2=NNC(=Nc3ccccc3)SC2)c(C)n1C	none
O=C(Nc1ccc(CN2CCOCC2)cc1)c1ccc(-c2ccc(Br)cc2)o1	KB-V1 MDR tox 20.6µM, MCF10A rereplic inconclusive, SW480 rereplic inconclusive
CCC(=O)N1CCc2cc(S(=O)(=O)NCCC(=O)Nc3ccc(CC)cc3)ccc21	none (no result: Giardia killer, MCF10A rereplic, SW480 rereplic, S-ASM inh)
O=C(c1cn(-c2ccccc2)nc1-c1ccccc1)N1CCN(c2ccccn2)CC1	KB-3-1 tox inconclusive, KB-V1 MDR tox 20.6µM, MCF10A rereplic inconclusive, SW480 rereplic inconclusive
Cc1ccc(NC(=O)c2cccc(NC(=O)N3CCSc4ncccc43)c2)cc1Cl	none (no result: Giardia killer, MCF10A rereplic, SW480 rereplic, S-ASM inh)
CCOC(=O)N1CCC(N2C(=O)c3ccccc3C2Nc2cc(OC)c(OC)c(OC)c2)CC1 (configuration not stated)	none
Cc1cc(C(=O)NNc2ccc(Cl)cc2)no1	KB-3-1 tox inconclusive, MCF10A rereplic 7.3µM
COc1cc(NC(=O)c2ccccc2)c(OC)cc1Cl	none
COc1cc(NC(=O)COc2ccc(F)cc2)nc(OC)n1	MCF10A rereplic inconclusive, SW480 rereplic 21µM
COc1ccc(CCCc2nnc(SCC(=O)Nc3cccc(C)c3)o2)cc1C	none (no result: Giardia killer, MCF10A rereplic, SW480 rereplic, S-ASM inh)
Cc1ccc(C)c(Nc2nnc(-c3ccc(C)c(S(=O)(=O)NCC4CCCO4)c3)c3ccccc23)c1 (configuration not stated)	KB-3-1 tox inconclusive (no result: Giardia killer, MCF10A rereplic, SW480 rereplic, S-ASM inh)
CCOC(=O)Cc1csc(NC(=O)c2ccc(Br)cc2)n1	none
CN(CC1CCCO1)S(=O)(=O)c1ccc(C(=O)Nc2nc(-c3ccccn3)cs2)cc1 (configuration not stated)	KB-3-1 tox 4.1µM
CCN1CCN(C(=O)c2ccc3c(=O)n(CCc4ccccc4)c(=O)[nH]c3c2)CC1	MCF10A rereplic inconclusive, SW480 rereplic 29µM
COc1ccc(NC(=O)c2c(NCc3cccs3)sc3c2CCCCC3)c(OC)c1	none (no result: Giardia killer, MCF10A rereplic, SW480 rereplic, S-ASM inh)
O=c1oc(-c2cccs2)nc2sc3c(c12)CCCC3	MCF10A rereplic 18µM, SW480 rereplic inconclusive
Cn1c(=O)c2c(nc(SCc3nc(N)nc(N4CCCCC4)n3)n2C)n(C)c1=O	KB-3-1 tox inconclusive, KB-V1 MDR tox 15µM
Cc1nn(-c2ccccn2)c2c1C(c1ccsc1)C1=C(CCCC1=O)N2 (configuration not stated)	KB-3-1 tox inconclusive, KB-V1 MDR tox 3.7µM, SW480 rereplic inconclusive
CCOC(=O)c1[nH]c(C)c(C(=O)OC(C)C(=O)Nc2ncc(Cl)cc2Cl)c1C (configuration not stated)	KB-3-1 tox inconclusive, KB-V1 MDR tox 12.6µM, MCF10A rereplic inconclusive
